The record followed here is PubChem BioAssay AID463193 (University of Pittsburgh Molecular Library Screening Center, 2010).

The campaign covered roughly 190,000 compounds. About 1,900 (1%) were called active.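 The calls were made as follows: active = percentage of spot-positive cells more than 3 SD above its plate mean, without a fluorescence outlier flag or 80% toxicity; inconclusive = no clear call, values can overlap the other calls; inactive = the rest.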 Shown is part of a subset that was picked to be rich in actives.

This test can be described thus: GFP-LC3 puncta formation changes – imaging, high-content, MEF GFP-LC3, primary screen (AID 463193).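 As to % cells with GFP-LC3 spots: spot-positive cell cutoff set from DMSO-treated cells.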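 As to toxicity: cell loss after 18 h compound exposure.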 The following applies: autophagy, at 10 µM; % cells with GFP-LC3 spots: stronger effect = higher value; toxicity: measured here: cell loss, nuclei count.
As to `Cc1cc(C)c2[nH]c(=O)c(C(c3nnnn3Cc3ccc4c(c3)OCO4)N3CCCC3)cc2c1` (centres undefined), the % cells with GFP-LC3 spots is 21.2% (inactive) and the toxicity is 8.95%.
For `CSc1ccc(CCNC(=O)C2CCN(c3nnc(-n4cccc4)s3)CC2)cc1` the same measures were 4.67% (inactive) and 3.56%.
Take `C=CCNC(=O)CCCOc1cccc(C)c1`: the % cells with GFP-LC3 spots is 10.7% (inactive) and the toxicity was 16.1%.
`CN(c1ccccc1)S(=O)(=O)c1cc(C(=O)OCC(=O)N2CCN(C(=O)c3ccco3)CC2)ccc1Cl`: the % cells with GFP-LC3 spots is 11.3% (active) and the toxicity was -3.57%.
In the same order, the values of `COc1ccc(-c2[nH]ncc2CN(C)Cc2cccnc2)c(F)c1` are 3.28% (inactive) and 15.9%.
For `CCCN(CCC)C(=S)Nc1cc(C(=O)OC)ccc1C(=O)OC` the same measures were 12.3% (inactive) and -2.2%.
`COc1ccc(/C=C/C(=O)NC(=S)NN2CCCCC2c2cccnc2)cc1` (centres undefined): the % cells with GFP-LC3 spots is 2.8% (inactive) and the toxicity amounted to 2.51%.
In the same order, the values of `O=C(Nc1ccc(Br)cn1)c1ccc([N+](=O)[O-])cc1Cl` are 25.9% (inactive) and 12.1%.
In the case of `Cc1nc([N+](=O)[O-])c(NCCCO)n1Cc1ccccc1`, the % cells with GFP-LC3 spots is 43.4% (inactive) and the toxicity was 4.77%.
Take `Cn1c(C(=O)NCCCN2CCN(c3cccc(Cl)c3)CC2)cc2c(=O)n(C)c3ccccc3c21`: the % cells with GFP-LC3 spots was 6.58% (inactive) and the toxicity amounted to 2.89%.
Turning to `CCN(CC)S(=O)(=O)c1ccc(Cl)c(C(=O)NC(C)C(c2cccs2)N2CCCC2)c1` (centres undefined), the % cells with GFP-LC3 spots was 1.61% (inactive) and the toxicity stood at 7.32%.
For `Nc1[nH]c(=S)nc2nc(-c3ccccc3)c(-c3ccccc3)nc12`, the % cells with GFP-LC3 spots is 14.2% (inactive) and the toxicity stood at 22.7%.
In the same order, the values of `COC(=O)c1ccc(C(=O)Nc2cc(Cl)ccc2Cl)cc1NC(=O)c1ccccc1C` are 29.3% (active) and -19.2%.
Take `CCOC(=O)C1CCCN(C(=O)C2CCN(c3nnc(-n4cccc4)s3)CC2)C1` (centres undefined): the % cells with GFP-LC3 spots was 15.3% (active) and the toxicity came out at 6.19%.
In the same order, the values of `CC1CCN(C2=NC(=O)/C(=C/c3cn[nH]c3-c3ccccc3)S2)CC1` are 4.99% (inactive) and 5.05%.
As for `CC(=O)C1(C)N(O)C(C)(C)C(c2cccs2)=[N+]1[O-]` (centres undefined), the % cells with GFP-LC3 spots was 3.17% (inactive) and the toxicity is -3.76%.
In the same order, the values of `O=c1c2ccccc2nnn1CSc1nnnn1-c1ccccc1` are 7.02% (inactive) and 5.05%.
Consider `COc1cccc(C(=O)N2CCCC(CCC(=O)NCc3ccc(F)c(F)c3)C2)c1` (centres undefined), for which the % cells with GFP-LC3 spots is 3.38% (inactive) and the toxicity stood at 5.82%.
As for `Nc1nc(SCC(=O)N2CCN(S(=O)(=O)c3ccc(Cl)cc3)CC2)n[nH]1`, the % cells with GFP-LC3 spots was 1.97% (inactive) and the toxicity was -0.836%.
On to `COc1ccc(NC(=O)CN(C)CC(=O)Nc2cccc(C(F)(F)F)c2)cc1`, for which the % cells with GFP-LC3 spots was 2.37% (inactive) and the toxicity came out at 1.34%.
For `O=C(Nc1ccc2oc(-c3ccc4ccccc4c3)nc2c1)c1cccs1` the same measures were 3.28% (active) and -13.1%.
For the molecule `Clc1cc(-c2ccc(/C=N/n3cnnc3)o2)ccc1Br`, the % cells with GFP-LC3 spots was 8.69% (inactive) and the toxicity amounted to 20.9%.
Take `CCC(C)(C)NC(=O)C(c1ccccn1)N(C(=O)c1csnn1)c1ccccc1` (centres undefined): the % cells with GFP-LC3 spots is 3.17% (inactive) and the toxicity is 14.8%.
In the same order, the values of `CCCc1[nH]nc2c1C(C1CC=CCC1)C(C#N)=C(N)O2` (centres undefined) are 8.01% (inactive) and 13%.
For `C/C(=N/Nc1ccc(Cl)cc1)c1cnnc(-c2ccccc2)n1` the same measures were 45.6% (active) and -1.98%.
For `CN(C)c1ccc(-n2cccc2/C=N/n2cnnc2)cc1` the same measures were 4.65% (inactive) and -2.02%.
Turning to `O=C(Nc1cccc(F)c1)c1ccc(S(=O)(=O)N2CCCC2)cc1`, the % cells with GFP-LC3 spots is 2.96% (inactive) and the toxicity stood at -0.834%.
In the same order, the values of `N=c1c2c(-c3ccccc3)c(-c3ccccc3)n(Cc3ccccc3)c2ncn1CCCO` are 32% (active) and 9.38%.
For `Cc1cccc(N(C(=O)Cc2cccs2)C(C(=O)NCc2ccco2)c2ccncc2)c1` (centres undefined) the same measures were 0.45% (inactive) and 4.04%.
Consider `COc1ccc(CC(=O)Nc2ccc(-c3nnc(-c4ccc(C)cc4)o3)cc2)cc1`, for which the % cells with GFP-LC3 spots was 39.9% (active) and the toxicity stood at 9.61%.
Take `CCOc1ccccc1NC(=O)c1cccnc1`: the % cells with GFP-LC3 spots is 1.43% (inactive) and the toxicity was 1.42%.
With `O=C1Nc2ccccc2C12Nc1ccccc1S2` (centres undefined), the % cells with GFP-LC3 spots was 6.3% (inactive) and the toxicity was -0.645%.
`O=C(NCc1ccco1)c1nn2cccnc2c1Cl`: the % cells with GFP-LC3 spots was 2.07% (inactive) and the toxicity was found to be -10.5%.
Turning to `Cn1c(=O)c([N+](=O)[O-])c(Oc2ccccc2)c2ccccc21`, the % cells with GFP-LC3 spots was 0.277% (inactive) and the toxicity was -4.02%.
In the case of `CCC1=C(C(=O)OC)C(c2cc(OC)ccc2OC)C(C#N)=C(N)O1` (centres undefined), the % cells with GFP-LC3 spots was 2.22% (inactive) and the toxicity is -10.7%.
For `CN(C)S(=O)(=O)c1ccc2oc(SCC(=O)Nc3ccccc3F)nc2c1`, the % cells with GFP-LC3 spots is 0.884% (inactive) and the toxicity is -4.66%.
Regarding `CC(=O)n1c(C=Nc2ccccc2)c(O)c2ccccc21`, the % cells with GFP-LC3 spots was 6.01% (inactive) and the toxicity was -16%.
For `COc1ccc(C(=O)Nc2ccc(NC(=O)C(C)C)nc2)cc1` the same measures were 4.13% (inactive) and -1.69%.
In the same order, the values of `COCCN(CCOC)C(=S)Nc1ccccc1Cl` are 8.84% (inactive) and -8.3%.
In the case of `O=C(CCl)N(Cc1cccc([N+](=O)[O-])c1)c1cccc(Cl)c1`, the % cells with GFP-LC3 spots is 60.8% (active) and the toxicity was 58.5%.
Turning to `CN(c1ccc2nc3ccccc3c(=O)n2n1)C1CCCCC1`, the % cells with GFP-LC3 spots was 14.8% (inactive) and the toxicity came out at 11.6%.
On to `CC(=O)c1sc(NC(=O)CCCOc2ccccc2C)nc1C`, for which the % cells with GFP-LC3 spots was 7.71% (inactive) and the toxicity is 7.95%.
Turning to `Cc1cccn2c(=O)c(/C=C3\SC(=S)N(CC(C)C)C3=O)c(NCCCOC(C)C)nc12`, the % cells with GFP-LC3 spots is 83.5% (active) and the toxicity is 1.08%.
On to `Cn1c(N)c(C(=O)COC(=O)c2cnc(Cl)c(Cl)c2)c(=O)n(C)c1=O`, for which the % cells with GFP-LC3 spots was 0.712% (inactive) and the toxicity stood at 15.7%.
In the case of `COc1cc2c(cc1OC)CC1(CCCCC1)N=C2`, the % cells with GFP-LC3 spots is 0.564% (inactive) and the toxicity came to -2.01%.
As for `O=C(CCCN1C(=O)/C(=C/c2ccccc2)SC1=S)Nc1ccc(O)cc1`, the % cells with GFP-LC3 spots is 5.17% (inactive) and the toxicity was 20.5%.
For `CN(C)CCNC(=O)Cc1ccc([N+](=O)[O-])cc1` the same measures were 4.19% (inactive) and 2.43%.
For `COc1cccc(Cn2cnc3c([N+](=O)[O-])c(C)c(C)cc32)c1` the same measures were 6.93% (active) and -2.05%.
Turning to `N#C/C(=C/c1ccc(N2CCCCC2)o1)C(=O)NCCc1c[nH]c2ccccc12`, the % cells with GFP-LC3 spots is 95% (active) and the toxicity was -16.4%.
`Cc1ccc(C2CC(c3cccc(C)c3)n3nc(N)nc3N2)cc1` (centres undefined): the % cells with GFP-LC3 spots is 4.2% (inactive) and the toxicity is 10.4%.
In the same order, the values of `Cn1cc(-c2ccccc2)cc(C#N)c1=O` are 1.72% (inactive) and 2.28%.
Regarding `C=CCN1C(=O)C(Cc2ccc(OCC)cc2)SC1=Nc1ccc(C(=O)O)cc1` (centres undefined), the % cells with GFP-LC3 spots is 9.61% (inactive) and the toxicity was -5.34%.
